Measured values: the supplement of paper PMC10849652
Targets with a hit are over-represented here; the source holds about 7,900 in all. About 0.6% of all pairs of compound and target were hits. Unmarked numbers belong to inactive results.

How the values were obtained:
Experiment in all cases: log2 fold change, soluble protein after heating vs DMSO (PISA); higher = thermal stabilisation; K562 cells, 10 uM, 30 min; active = over 0.2 and 3.5 SD of the protein, either way, in both replicates (recomputed)
[1] = compound: CC[C@@H]1C(=O)N(C)c2cnc(Nc3ccc(C(=O)NC4CCN(C)CC4)cc3OC)nc2N1C1CCCC1
Procedure, shortened: (§1)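 K562 cells at 2×10^6 cells/mL were exposed to 10 μM compound for 30 min, then aliquots were heated for 3 min across 48°C-58°C, pooled, and extracted in PBS containing 0.5% NP-40 at 4°C. The supernatant after 21,000xg for 90 min was taken as soluble protein and measured by TMTpro 16plex LC-MS/MS with channel sums equalised. Thermal stability is reported relative to control samples, with values from duplicates. Fold changes are given on a log2 scale.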

[2] = compound: CC[C@@H]1C(=O)N(C)c2cnc(Nc3ccc(C(=O)N[C@H]4CC[C@H](N5CCN(CC6CC6)CC5)CC4)cc3OC)nc2N1C(C)C [volasertib]
Procedure, shortened: as §1

[3] = compound: CC[C@H](C)N1C=C(C2=C(C=C(C=C21)C3=CN=C(C=C3)N4CCNCC4)C(=O)NCC5=C(C=C(NC5=O)C)C)C
Procedure, shortened: as §1

[4] = compound: CC[C@H](C)[C@@H](C(=O)N[C@@H]([C@@H](C)O)C(=O)N[C@@H](CC(C)C)C(=O)[C@]1(CO1)C)NC(=O)[C@H]([C@@H](C)CC)N(C)C(=O)C [epoxomicin]
Procedure, shortened: as §1

[5] = compound: CCn1c(C(=O)N(C2CC2)C2CC2)cc2c3c(ncn3C)c(Nc3cc(C)n(C)n3)nc21
Procedure, shortened: as §1

[6] = compound: CCn1cc(-c2ccnc3[nH]c(-c4cccc(CN(C)C)c4)cc23)c(-c2ccc(NC(=O)N(C)C)cc2)n1
Procedure, shortened: as §1

[7] = compound: CN(C)CC(=O)Nc1ccc2[nH]c(=O)c3ccccc3c2c1
Procedure, shortened: as §1

[8] = compound: CN(CCOC1=CC=C(C=C1)C[C@H]2C(=O)NC(=O)S2)C3=CC=CC=N3 (racemic) [rosiglitazone]
Procedure, shortened: as §1

[9] = compound: CN1C2=C(C3=C1C(=O)N(N=C3)CC4=CC(=CC=C4)N)SC(=C2)S(=O)C
Procedure, shortened: as §1

[10] = compound: CN1CCC(CNc2ccc3ncc(-c4cccc(OC(F)(F)F)c4)n3n2)CC1
Procedure, shortened: as §1

[11] = compound: CN1CCN(CCOc2cc(OC3CCOCC3)c3c(Nc4c(Cl)ccc5c4OCO5)ncnc3c2)CC1 [saracatinib]
Procedure, shortened: as §1

[12] = compound: CN1CCN(c2nc(C3=C(c4c[nH]c5ccccc45)C(=O)NC3=O)c3ccccc3n2)CC1 [sotrastaurin]
Procedure, shortened: as §1

[13] = compound: CN1CC[C@H](c2c(O)cc(O)c3c(=O)cc(-c4ccccc4Cl)oc23)[C@H](O)C1 [alvocidib]
Procedure, shortened: as §1

[14] = compound: CN1CCc2c(c3ccccc3n2Cc2ccc(C(=O)NO)cc2)C1 [Tubastatin A]
Procedure, shortened: as §1

[15] = compound: CNC(=O)C1=CC=CC=C1NC2=NC(=NC=C2Cl)NC3=C(C=C(C=C3)N4CCOCC4)OC
Procedure, shortened: as §1

[16] = compound: CNC(=O)c1ccc(Nc2ncc(C(F)(F)F)c(NCc3nccnc3N(C)S(C)(=O)=O)n2)cc1 [defactinib]
Procedure, shortened: as §1

[17] = compound: CNCc1ccc(-c2[nH]c3cc(F)cc4c3c2CCNC4=O)cc1 [rucaparib]
Procedure, shortened: as §1

[18] = compound: CNc1nc(-c2ccc3c(N)n[nH]c3c2)cc(N2C[C@@H](C(=O)NC3CCCCC3)CC[C@H]2C)n1
Procedure, shortened: as §1

[19] = compound: COC(=O)N[C@@H](C)CNc1nccc(-c2cn(C(C)C)nc2-c2cc(Cl)cc(NS(C)(=O)=O)c2F)n1 [encorafenib]
Procedure, shortened: as §1

[20] = compound: COC(=O)[C@H](CCSC)NC(=O)C1=C(C=C(C=C1)NC[C@H](CS)N)C2=CC=CC=C2
Procedure, shortened: as §1

UniProt Q96GG9, sequence (Q96GG9 whole entry, looked up): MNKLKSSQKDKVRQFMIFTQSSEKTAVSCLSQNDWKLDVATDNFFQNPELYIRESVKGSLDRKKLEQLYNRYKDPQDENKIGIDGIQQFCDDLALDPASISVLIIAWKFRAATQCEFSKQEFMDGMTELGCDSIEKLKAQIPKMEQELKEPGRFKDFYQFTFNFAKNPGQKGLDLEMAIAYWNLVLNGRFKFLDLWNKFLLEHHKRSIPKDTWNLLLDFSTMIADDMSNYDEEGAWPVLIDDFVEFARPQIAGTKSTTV
UniProt Q9C073, sequence (Q9C073 whole entry, looked up): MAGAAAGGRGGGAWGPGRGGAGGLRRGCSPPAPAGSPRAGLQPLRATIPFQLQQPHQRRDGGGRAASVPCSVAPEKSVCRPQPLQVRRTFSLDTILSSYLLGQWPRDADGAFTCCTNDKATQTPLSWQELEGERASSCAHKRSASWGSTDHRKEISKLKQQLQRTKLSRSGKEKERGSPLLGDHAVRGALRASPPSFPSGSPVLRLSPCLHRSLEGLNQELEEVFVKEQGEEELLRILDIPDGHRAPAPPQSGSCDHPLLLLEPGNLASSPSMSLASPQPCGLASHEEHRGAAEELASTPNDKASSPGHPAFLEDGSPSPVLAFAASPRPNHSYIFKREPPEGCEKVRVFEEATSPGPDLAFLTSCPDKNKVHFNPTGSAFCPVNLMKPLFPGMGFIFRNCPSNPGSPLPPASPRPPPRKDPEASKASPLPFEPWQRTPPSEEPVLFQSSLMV
UniProt Q9UBQ6, sequence (Q9UBQ6 whole entry, looked up): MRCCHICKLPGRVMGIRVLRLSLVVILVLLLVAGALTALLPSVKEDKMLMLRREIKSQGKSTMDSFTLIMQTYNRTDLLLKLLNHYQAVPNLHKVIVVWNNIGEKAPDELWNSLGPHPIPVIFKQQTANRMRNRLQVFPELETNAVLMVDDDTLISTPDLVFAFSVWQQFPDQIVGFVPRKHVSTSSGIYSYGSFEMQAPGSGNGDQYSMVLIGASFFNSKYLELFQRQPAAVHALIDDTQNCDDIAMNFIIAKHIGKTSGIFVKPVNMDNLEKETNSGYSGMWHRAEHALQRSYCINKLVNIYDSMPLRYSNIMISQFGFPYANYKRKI
UniProt Q9BU89, sequence (Q9BU89 whole entry, looked up): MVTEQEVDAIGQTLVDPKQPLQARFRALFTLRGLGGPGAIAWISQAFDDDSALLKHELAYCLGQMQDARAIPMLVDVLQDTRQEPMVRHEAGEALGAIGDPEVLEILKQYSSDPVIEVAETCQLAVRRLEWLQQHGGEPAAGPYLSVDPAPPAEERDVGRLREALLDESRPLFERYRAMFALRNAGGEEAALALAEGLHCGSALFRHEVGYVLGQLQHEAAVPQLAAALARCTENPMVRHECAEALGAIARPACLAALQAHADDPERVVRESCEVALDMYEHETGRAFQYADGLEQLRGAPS
UniProt Q7L576, sequence (Q7L576 whole entry, looked up): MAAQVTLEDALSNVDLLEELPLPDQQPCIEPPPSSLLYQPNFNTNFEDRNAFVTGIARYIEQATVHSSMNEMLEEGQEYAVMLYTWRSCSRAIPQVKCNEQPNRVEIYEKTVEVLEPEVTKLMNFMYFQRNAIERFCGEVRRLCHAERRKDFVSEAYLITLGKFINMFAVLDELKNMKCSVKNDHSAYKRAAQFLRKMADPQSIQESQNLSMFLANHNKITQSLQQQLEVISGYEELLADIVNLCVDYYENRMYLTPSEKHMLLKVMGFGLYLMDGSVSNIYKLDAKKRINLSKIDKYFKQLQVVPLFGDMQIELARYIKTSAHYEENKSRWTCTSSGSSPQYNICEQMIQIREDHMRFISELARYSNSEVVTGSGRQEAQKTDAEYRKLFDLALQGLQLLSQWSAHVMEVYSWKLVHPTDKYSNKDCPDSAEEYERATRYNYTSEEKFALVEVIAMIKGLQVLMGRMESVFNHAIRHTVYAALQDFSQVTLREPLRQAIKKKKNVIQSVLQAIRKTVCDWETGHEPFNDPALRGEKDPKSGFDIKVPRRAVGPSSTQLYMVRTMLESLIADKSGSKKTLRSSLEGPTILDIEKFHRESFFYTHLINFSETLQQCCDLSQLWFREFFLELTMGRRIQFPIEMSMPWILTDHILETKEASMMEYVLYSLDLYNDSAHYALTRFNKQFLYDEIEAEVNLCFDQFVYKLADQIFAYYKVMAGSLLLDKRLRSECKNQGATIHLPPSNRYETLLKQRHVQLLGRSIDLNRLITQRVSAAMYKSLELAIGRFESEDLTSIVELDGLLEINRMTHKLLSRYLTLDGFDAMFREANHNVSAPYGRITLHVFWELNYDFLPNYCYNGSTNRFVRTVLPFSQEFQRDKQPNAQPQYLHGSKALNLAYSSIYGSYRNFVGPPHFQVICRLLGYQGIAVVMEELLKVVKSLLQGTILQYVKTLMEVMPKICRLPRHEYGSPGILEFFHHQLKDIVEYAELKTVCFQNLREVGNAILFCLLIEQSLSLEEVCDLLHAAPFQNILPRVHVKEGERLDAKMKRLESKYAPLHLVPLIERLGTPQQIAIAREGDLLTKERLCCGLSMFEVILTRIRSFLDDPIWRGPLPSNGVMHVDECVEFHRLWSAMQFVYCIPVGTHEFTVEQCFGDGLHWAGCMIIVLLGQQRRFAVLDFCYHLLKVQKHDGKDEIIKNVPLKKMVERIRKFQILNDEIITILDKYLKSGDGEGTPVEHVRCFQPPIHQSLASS
UniProt Q8TAG9, sequence (Q8TAG9 whole entry, looked up): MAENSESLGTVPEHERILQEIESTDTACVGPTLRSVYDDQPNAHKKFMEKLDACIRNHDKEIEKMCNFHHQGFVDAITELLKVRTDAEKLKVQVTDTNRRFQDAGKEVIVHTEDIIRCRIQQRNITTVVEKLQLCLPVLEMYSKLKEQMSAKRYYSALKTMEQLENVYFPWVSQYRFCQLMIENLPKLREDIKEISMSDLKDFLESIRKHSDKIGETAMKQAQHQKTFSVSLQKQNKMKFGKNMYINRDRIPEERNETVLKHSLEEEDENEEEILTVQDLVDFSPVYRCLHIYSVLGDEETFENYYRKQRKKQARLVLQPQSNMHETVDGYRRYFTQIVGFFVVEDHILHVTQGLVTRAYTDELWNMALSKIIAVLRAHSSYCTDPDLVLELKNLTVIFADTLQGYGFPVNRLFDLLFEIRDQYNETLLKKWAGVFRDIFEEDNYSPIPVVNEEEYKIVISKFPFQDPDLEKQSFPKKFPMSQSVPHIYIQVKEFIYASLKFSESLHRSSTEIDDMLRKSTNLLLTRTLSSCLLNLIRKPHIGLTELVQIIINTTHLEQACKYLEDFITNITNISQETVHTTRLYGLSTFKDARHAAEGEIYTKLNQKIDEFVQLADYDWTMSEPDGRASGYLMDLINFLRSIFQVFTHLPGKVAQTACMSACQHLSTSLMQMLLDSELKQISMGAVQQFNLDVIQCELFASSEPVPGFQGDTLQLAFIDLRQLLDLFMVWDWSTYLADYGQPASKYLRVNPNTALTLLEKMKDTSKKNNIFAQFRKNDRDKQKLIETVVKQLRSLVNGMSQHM
UniProt P10619, sequence (P10619 whole entry, looked up): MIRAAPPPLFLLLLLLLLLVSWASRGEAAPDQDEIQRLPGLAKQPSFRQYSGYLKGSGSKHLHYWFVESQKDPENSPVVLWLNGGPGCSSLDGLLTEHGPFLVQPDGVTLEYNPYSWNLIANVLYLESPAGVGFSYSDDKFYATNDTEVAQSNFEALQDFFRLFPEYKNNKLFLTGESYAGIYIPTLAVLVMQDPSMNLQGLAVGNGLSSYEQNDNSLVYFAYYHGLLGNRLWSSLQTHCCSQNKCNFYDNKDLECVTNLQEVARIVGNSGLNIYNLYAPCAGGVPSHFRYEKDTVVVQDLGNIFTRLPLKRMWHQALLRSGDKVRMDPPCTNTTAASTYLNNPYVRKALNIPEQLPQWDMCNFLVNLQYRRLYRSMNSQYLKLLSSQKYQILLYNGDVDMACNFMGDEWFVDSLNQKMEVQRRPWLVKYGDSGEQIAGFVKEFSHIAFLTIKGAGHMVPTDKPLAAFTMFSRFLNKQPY

FAM117A (UniProt Q9C073) showed a log2 fold change [1] of 0.001, a log2 fold change [2] of 0.129 and a log2 fold change [3] of 0.071. The log2 fold change [4] was 0.091, the log2 fold change [5] was 0.006 and the log2 fold change [6] was -0.025. For the same target, the log2 fold change [7] was 0.028, the log2 fold change [8] was 0.015 and the log2 fold change [9] was -0.008. For the same target, the log2 fold change [10] was -0.182, the log2 fold change [11] was -0.019 and the log2 fold change [12] was 0.009. The log2 fold change [13] was -0.077, the log2 fold change [14] was 0.058 and the log2 fold change [15] was -0.268 (active). For the same target, the log2 fold change [16] was -0.141, the log2 fold change [17] was -0.079 and the log2 fold change [18] was 0.083. For the same target, the log2 fold change [19] was -0.023 and the log2 fold change [20] was 0.009.
For CYFIP1 (UniProt Q7L576), the log2 fold change [1] was -0.011, the log2 fold change [2] was -0.233 (active) and the log2 fold change [3] was 0.046. It also gave a log2 fold change [4] of 0.02, a log2 fold change [5] of -0.008 and a log2 fold change [6] of 0.011. It also gave a log2 fold change [7] of 0.024, a log2 fold change [8] of 0.045 and a log2 fold change [9] of 0.001. It also gave a log2 fold change [10] of -0.034, a log2 fold change [11] of -0.023 and a log2 fold change [12] of -0.026. For the same target, the log2 fold change [13] was -0.038, the log2 fold change [14] was 0.006 and the log2 fold change [15] was -0.001. For the same target, the log2 fold change [16] was -0.049, the log2 fold change [17] was 0.025 and the log2 fold change [18] was 0. For the same target, the log2 fold change [19] was -0.005 and the log2 fold change [20] was -0.013.
In the case of EXOC6 (UniProt Q8TAG9), the log2 fold change [1] is reported as -0.224, the log2 fold change [2] is reported as -0.443 (active) and the log2 fold change [3] is reported as 0.102. For the same target, the log2 fold change [4] was -0.06, the log2 fold change [5] was -0.051 and the log2 fold change [6] was 0.014. For the same target, the log2 fold change [7] was 0.033, the log2 fold change [8] was 0.009 and the log2 fold change [9] was 0.06. The log2 fold change [10] was -0.23, the log2 fold change [11] was -0.02 and the log2 fold change [12] was -0.153. The log2 fold change [13] was -0.151, the log2 fold change [14] was 0.042 and the log2 fold change [15] was 0.075. It also gave a log2 fold change [16] of -0.061, a log2 fold change [17] of 0.025 and a log2 fold change [18] of -0.015. For the same target, the log2 fold change [19] was 0.013 and the log2 fold change [20] was 0.009.
With DCUN1D1 (UniProt Q96GG9) the log2 fold change [1] was -0.1, the log2 fold change [2] was -0.276 (active) and the log2 fold change [3] was 0.018. It also gave a log2 fold change [4] of 0.048, a log2 fold change [5] of -0.006 and a log2 fold change [6] of -0.061. It also gave a log2 fold change [7] of 0.03, a log2 fold change [8] of 0.013 and a log2 fold change [9] of -0.056. It also gave a log2 fold change [10] of -0.178, a log2 fold change [11] of 0.032 and a log2 fold change [12] of -0.001. For the same target, the log2 fold change [13] was -0.067, the log2 fold change [14] was -0.009 and the log2 fold change [15] was 0.007. The log2 fold change [16] was -0.033, the log2 fold change [17] was -0.026 and the log2 fold change [18] was -0.02. The log2 fold change [19] was 0.014 and the log2 fold change [20] was -0.011.
With CTSA (UniProt P10619) the log2 fold change [1] was -1.24 (active), the log2 fold change [2] was -1.57 (active) and the log2 fold change [3] was -0.037. The log2 fold change [4] was -0.003, the log2 fold change [5] was -0.031 and the log2 fold change [6] was 0.018. The log2 fold change [7] was 0.011, the log2 fold change [8] was -0.017 and the log2 fold change [9] was -0.007. For the same target, the log2 fold change [10] was -1.44 (active), the log2 fold change [11] was 0.056 and the log2 fold change [12] was 0.089. It also gave a log2 fold change [13] of 0.04, a log2 fold change [14] of -0.015 and a log2 fold change [15] of 0.06. It also gave a log2 fold change [16] of 0.022, a log2 fold change [17] of -0.041 and a log2 fold change [18] of 0.002. For the same target, the log2 fold change [19] was 0.057 and the log2 fold change [20] was 0.065.
Work on DOHH (UniProt Q9BU89) yielded a log2 fold change [1] of -0.035, a log2 fold change [2] of -0.027 and a log2 fold change [3] of 0.031. The log2 fold change [4] was -0.197, the log2 fold change [5] was 0.064 and the log2 fold change [6] was -0.1. The log2 fold change [7] was 0.145, the log2 fold change [8] was 0.471 (active) and the log2 fold change [9] was 0.025. It also gave a log2 fold change [10] of 0.164, a log2 fold change [11] of -0.035 and a log2 fold change [12] of 0.196. It also gave a log2 fold change [13] of 0.147, a log2 fold change [14] of -0.121 and a log2 fold change [15] of -0.076. The log2 fold change [16] was -0.152, the log2 fold change [17] was -0.002 and the log2 fold change [18] was -0.064. It also gave a log2 fold change [19] of -0.074 and a log2 fold change [20] of 0.037.
Work on EXTL2 (UniProt Q9UBQ6) yielded a log2 fold change [1] of 0.057, a log2 fold change [2] of -0.052 and a log2 fold change [3] of 0.041. For the same target, the log2 fold change [4] was -0.035, the log2 fold change [5] was -0.04 and the log2 fold change [6] was -0.046. For the same target, the log2 fold change [7] was 0.06, the log2 fold change [8] was -0.024 and the log2 fold change [9] was -0.001. The log2 fold change [10] was -0.157, the log2 fold change [11] was 0.157 and the log2 fold change [12] was 0.036. The log2 fold change [13] was -0.122, the log2 fold change [14] was -0.136 and the log2 fold change [15] was -0.072. It also gave a log2 fold change [16] of -0.145, a log2 fold change [17] of 0.001 and a log2 fold change [18] of 0.052. The log2 fold change [19] was -0.08 and the log2 fold change [20] was 0.13.
With DMXL1 (UniProt Q9Y485) the log2 fold change [1] was -0.119, the log2 fold change [2] was -0.241 and the log2 fold change [3] was 0.029. The log2 fold change [4] was 0.026, the log2 fold change [5] was -0.044 and the log2 fold change [6] was 0.072. For the same target, the log2 fold change [7] was 0.012, the log2 fold change [8] was -0.032 and the log2 fold change [9] was 0.01. The log2 fold change [10] was -0.276 (active), the log2 fold change [11] was 0.014 and the log2 fold change [12] was 0.001. For the same target, the log2 fold change [13] was -0.068, the log2 fold change [14] was -0.011 and the log2 fold change [15] was -0.065. For the same target, the log2 fold change [16] was -0.035, the log2 fold change [17] was 0.076 and the log2 fold change [18] was -0.017. The log2 fold change [19] was 0.043 and the log2 fold change [20] was -0.047.
